# Only some compounds are listed: those with a hit (about 5.3% of all), similar ones and a draw of the others.
# Tau fluor counter – counter-screen for tau fibril formation inhibitors. tau K18 P301L Alexa594 fluorescence, heparin fibrillization. Potency, µM (titrated, usually from 57.7 µM), without a hit: top-dose activity change, negative = decrease. hit rate 0.93% among 280,000; note: potency is the fitted concentration of half-maximal effect; nearly all actives have a fitted effect of over 55% in size
#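 Human tau K18 P301L (15 uM unlabeled, 0.24 uM Alexa 594-labeled) in 100 mM sodium acetate pH 7 with 20 uM heparin, 6 hr at 37 C. ThT 30 uM added, 1 hr ambient; Alexa 594 FP and total fluorescence read at 555/632 nm.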
# Tau fibril FP – tau fibrillization inhibition (FP); P10636; Potency, µM (top dose mostly 57.7 µM), inactives show top-dose activity, negative = inhibition, hits mostly inhibitors; hit rate 0.39% among 280,000; K18 P301L tau heparin fibrillization, Alexa594 FP, 6 h; AID 1468; note: potency is the fitted concentration of half-maximal effect; nearly all actives have a fitted effect of over 55% in size
# Target sequence (P10636 561-689 P618L limits assumed): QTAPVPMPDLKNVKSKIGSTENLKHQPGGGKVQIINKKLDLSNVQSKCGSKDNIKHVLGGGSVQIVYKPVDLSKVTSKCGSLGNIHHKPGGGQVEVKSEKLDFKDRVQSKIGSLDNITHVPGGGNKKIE
#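 Compound effects on tau fibrillization are measured by Alexa 594 fluorescence polarization (ex 555, em 632 nm). K18 P301L tau is used at 15 uM with 0.24 uM labeled tracer, and 20 uM heparin induces aggregation over 6 hr at 37 C.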
# FBPA coupling cs – coupling enzyme interference in Giardia aldolase counter-screen | hit rate 0.67% among 290,000 | activity change, negative = inhibition, % at 58.2 µM, hits read low | coupling enzyme system counterscreen, AmpLite Red fluorescence; in the data active = activity change below about -30%
#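 Counterscreen lacking aldolase: glyceraldehyde-3-phosphate coupling-enzyme reagent preincubated 10 min at RT with compound (at 57.5 uM final), then substrate/coupling system with AmpLite Red added; fluorescence read at 525/598 nm after 20 min RT.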
# KDM4E inh – blocks human JMJD2E demethylase activity; hit rate 1.6% among 230,000; JMJD2E catalytic domain, FDH-coupled NADH fluorescence (FDH is formaldehyde dehydrogenase); Potency, µM (highest dose often 57.1 µM), for the others: at the highest dose activity change, negative = inhibition, most hits filed as inhibitors; B2RXH2; AID 2147; active = well fitted inhibition curve with a large enough effect, not every such curve was filed as active; inconclusive = small, poorly fitted or top-dose-only effect, or another doubt; inactive = no such curve, though single readings can be large or run the other way;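 note: potency is the fitted concentration of half-maximal effect; 0% = wells with enzyme and -100% = buffer wells without enzyme; nearly all actives have a fitted effect of over 50% in size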
# Target sequence (B2RXH2 1-337 limits assumed): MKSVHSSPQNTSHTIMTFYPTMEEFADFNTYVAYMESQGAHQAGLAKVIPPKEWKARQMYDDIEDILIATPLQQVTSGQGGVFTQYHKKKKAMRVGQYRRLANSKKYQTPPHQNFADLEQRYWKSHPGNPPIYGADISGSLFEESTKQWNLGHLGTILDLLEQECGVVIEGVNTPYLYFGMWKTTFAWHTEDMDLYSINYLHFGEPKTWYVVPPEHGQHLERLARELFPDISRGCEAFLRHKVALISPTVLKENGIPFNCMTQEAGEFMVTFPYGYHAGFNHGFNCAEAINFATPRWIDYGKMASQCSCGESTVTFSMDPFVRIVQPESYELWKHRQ
# Sfp PPTase inh – inhibitors of Bacillus subtilis Sfp phosphopantetheinyl transferase. hit rate 3.5% among 310,000. Potency, µM, inactives show largest response in the series, negative = inhibition, usual class: inhibitors. Q9F4F7. Biochemical Sfp PPTase activity, qHTS;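 note: the enzyme is Sfp with the accession as filed and its product quenches rhodamine fluorescence; potency is the fitted concentration of half-maximal effect; 0% = enzyme reaction without inhibitor and -100% = no enzyme wells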
#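 Reaction rates are the 30-min fluorescence difference (ex 525, em 598 nm) in wells containing 15 nM Sfp, 5 uM rhodamine-CoA and 12.5 uM BHQ-2-YbbR at pH 7.6 with 10 mM MgCl2.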
# Tau ThT inhib – inhibitors of human tau fibril formation, thioflavin T binding; P10636; recombinant tau K18 P301L (four-repeat tau fragment), heparin-induced fibrillization, ThT fluorescence; Potency, µM (top dose mostly 57.4 µM), without a hit: at the top dose activity, negative = inhibition, hits mostly inhibitors; hit rate 2.1% among 270,000; AID 1460; note: potency is the fitted concentration of half-maximal effect; nearly all actives have a fitted effect of over 55% in size
#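 In this qHTS, human K18 P301L tau is incubated with compound and heparin for 6 hr at 37 C, and Thioflavin T fluorescence then reports fibril load.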
# The depositor's hits bear a star; ? = inconclusive; . = not tested or not shown; ! = repeats disagree; [ ] = dose if it differs, or a comment. Unless noted, calls come from the whole dose curve; as a rule, active = well fitted curve in the direction sought with a large enough effect; inconclusive = small, poorly fitted or top-dose-only effect, or another doubt; inactive = no such curve, though single readings can be large; an effect the other way counts as inactive or inconclusive. Unless noted, % is set by controls: 0 for no effect and ±100 for the full control effect.
SMILES,Tau fluor counter,Tau fibril FP,FBPA coupling cs,KDM4E inh,Sfp PPTase inh,Tau ThT inhib
COc1ccc2ccc3c(c2c1)N=C[C@]1(O3)N(C)c2ccccc2C1(C)C,?,?,-67*,11µM*,50µM*,20µM*
O=C(CSc1nncc2ccccc12)Nc1ccc(C(=O)O)cc1,.,.,.,.,50µM*,.
O=C(Nc1ccc([N+](=O)[O-])cc1)Nc1ccc(N2CCOCC2)c2nonc12,?,-4%,-18,?,-14%,0.89µM*
CCOC(=O)N1C(C)CN(/[N+]([O-])=N/Oc2ccc([N+](=O)[O-])cc2[N+](=O)[O-])CC1C (centres undefined),.,.,5,.,8%,.
O=C1CCCC2=C1C(c1ccc(O)c(O)c1)Nc1ccc3ncccc3c12 (centres undefined),?,-11%,-14,25µM*,?,?
CCOC(=O)CSc1nc(C2CC2)cc(-c2ccc(Cl)cc2)c1C#N,-20%,?,0,?,18µM*,-18%
N#CCCn1cnc2c1NC=NC2Cl (centres undefined),0%,5%,1,-4%,18%,-3%
O=C(NCCn1cc(SCc2ccc(Br)cc2)c2ccccc21)c1cccs1,?,-11%,.,.,.,?
CCCCC/C=C\C\C=C/C=C/C=C/[C@@H](SC[C@H](N)C(=O)O)[C@@H](O)CCCC(=O)O,-1%,-9%,.,.,12%,2%
CS[C@@H]1SC[C@H]2C(=O)N(C)C(C(C)C)C(=O)OC[C@@H](NC(=O)c3cnc4ccccc4n3)C(=O)N[C@@H](C)C(=O)N(C)[C@H]1C(=O)N(C)C(C(C)C)C(=O)OC[C@@H](NC(=O)c1cnc3ccccc3n1)C(=O)N[C@@H](C)C(=O)N2C (some centres undefined),.,.,1,.,7%,.
COc1ccc2[nH]c(C)c(CCN(Cc3cccs3)C(=S)Nc3ccc(F)cc3)c2c1,7.9µM*[quencher],-2%,-8,?,16%,?
COc1ccc(-n2c(O)c(C=Nc3ccccc3)c3ccccc3c2=O)cc1,-11%,-6%,2,4%,2%,-5%
Cc1c(Cc2ccccc2)sc(N)c1C(N)=O,-23%,?,-3,-12%,40µM*,?
O=C1C[C@@H](O)[C@@H](O)[C@@H]2[C@H]3C(=O)N(c4ccc(F)cc4F)C(=O)[C@@H]3CC[C@H]12,-3%[11.6 µM],-10%[11.6 µM],5,.,5%,0%[11.5 µM]
CCOC(=O)c1c(NC(=O)CC)sc(C(C)=O)c1C,-2%,-6%,1,-5%,40µM*,-3%
CC1C[N+](=C2C=C(N3CCOCC3)CC(C)(C)C2)CC(C)O1 (centres undefined),-6%,3%,2,25µM*,?,-13%
O=P1(O)Oc2c(c(-c3ccccc3)cc3ccc4ccccc4c23)-c2c(-c3ccccc3)cc3ccc4ccccc4c3c2O1,-9%,-13%,3,?,-23%,-13%
CCN(CC)c1ccc(NC(=O)COc2ccccc2C)cc1S(=O)(=O)Nc1ccccc1OC,-26%,-14%,-1,-15%,20µM*,-10%
Cc1ccccc1NC(=O)c1c(C)oc2ccc(O)c(CN3CCCCCC3)c12,-28%,-1%,.,.,.,?
O=Cc1ccc(Sc2nnc(-c3ccccc3)o2)c([N+](=O)[O-])c1,16µM*[quencher],?,-14,0%,-2%,18µM*
CCn1c(C(=O)NCc2cc(Br)ccc2OC)cc2oc3ccccc3c21,-23%,-9%,.,.,.,-16%
CC(=O)OCC1=C(C(=O)O)N2C(=O)C(NC(=O)c3ccc(COc4c(C)cccc4Cl)o3)C2SC1 (centres undefined),-7%,-13%,0,-3%,63µM*,?
COc1ccc2c(c1)O[C@@H](c1cccc(C(F)(F)F)c1)[C@H](OC(=O)NS(=O)(=O)c1ccc(C)cc1)C2=O,-11%,-3%,1,?,10%,-13%
Nc1ccc(Oc2ccc3nc(-c4ccccc4)c(-c4ccccc4)nc3c2)cc1,14µM*[quencher],11%,1,12%,1%,-9%
COc1ccc(NC(=O)CN2C(=O)CC(c3ccc(C)c(C)c3)=Nc3ccccc32)cc1OC,25µM*[quencher],-1%,.,.,.,?
SMILES,Tau fluor counter,Tau fibril FP,FBPA coupling cs,KDM4E inh,Sfp PPTase inh,Tau ThT inhib
CCOC(=O)c1sc(NC(=O)Nc2cccc(Cl)c2)cc1C,3.5µM*[quencher],?,-2,?,-1%,-23%
CCCN1CCCC(c2cccc(S(C)(=O)=O)c2)C1 (centres undefined),.,.,-7,.,-16%,.
CCn1c2ccccc2c2nnc(N3CCN(c4cccc(Cl)c4)CC3)nc21,18µM*[quencher],8%,.,.,.,?
CCOc1ccc(CNC(=O)CSc2nnc(C)c3c(C)n(-c4ccc(Cl)cc4)nc23)cc1,-12%,-9%,.,.,.,-7%
S=C(NCCc1ccccc1)Nc1ccc(Nc2ccccc2)cc1,16µM*[quencher],?,0,-7%,-16%,?
C[C@H]1Cc2c(-c3ccccc3)nc3c(c2CO1)CN(C(=O)c1ccco1)CC3,-4%[11.6 µM],-5%[11.6 µM],-1,-3%[11.4 µM],8%,1%[11.5 µM]
CCc1cccc2nc3c(c([Si](C)(C)C)c12)Cn1c-3cccc1=O,-12%,-2%,-5,?,-20%,?
CN(C)CCCNCC(=O)c1c(-c2ccccc2)n(C)c2ccccc12,.,.,-4,.,40µM*,.
CCCC1Nc2ccc(C(=O)O)cc2C2C=CCC12 (centres undefined),?,?,-3,-1%,?,22µM*
CCN1CCN(CCCNC(=O)c2ccc3c(c2)NC(=O)/C(=C\c2cccc(C)c2)S3)CC1,.,.,.,.,35µM*,.
Cc1ccc(/C([O-])=C(/C(=S)NCCN2CCOCC2)[n+]2ccccc2)cc1[N+](=O)[O-],-18%,-15%,-7,-4%,20µM*,?
COc1ccc(NC(=O)CCc2c(C)nc3nc(CNC(=O)OC(C)(C)C)nn3c2C)cc1OC,-7%,2%,.,.,.,-4%
CC(=O)Nc1cccc(NC(=O)C2(c3cccs3)CCOCC2)c1,-3%,-3%,.,.,.,-1%
Cc1ccc(C(=O)CSc2cc(C)nc(SCC(=O)c3ccccc3)n2)cc1,-26%,-1%,4,-3%,6%,-14%
COC(=O)C1=C(C)N=C2SCCC(=O)N2C1c1cc(Br)ccc1OC (centres undefined),?,3%,-1,?,11%,5µM*
Cc1ccc(NC2=C(Cl)C(=O)OC2OC(=O)c2ccccc2)c(C)c1 (centres undefined),?,-1%,-8,2%,50µM*,?
CC(=O)C1=C(C)NC(SCC(=O)c2ccc(C)cc2)=C(C#N)C1c1ccco1 (centres undefined),14µM*[quencher],?,-11,-5%,-46%,16µM*
COc1ccc(SCC(Cc2ccccc2)N2CCN(CCc3ccccc3)CCC2=O)cc1 (centres undefined),.,.,0,.,-26%,.
CCCCCCCCCCCCCCOS(=O)(=O)O,.,.,10,.,14%,.
Cn1cccc1/C=C(/C#N)C(N)=S,-5%,3%,1,0%,-2%,?
COC(=O)CN1C(=O)[C@@H]2[C@H](C1=O)[C@@H]1CC(C(=O)OC)=C[C@@H](C(=O)OC)C3C1=C(C(=O)[C@]3(C)NC(=O)c1ccccc1)[C@@H]2C (some centres undefined),.,.,-3,.,-3%,.
